Test [1] relates to Plasmodium falciparum Sir2 (PF13_0152, Sir2A). Put plainly: pfSir2 binders on small-molecule microarrays, primary screen, biochemical, small-molecule microarray, 635 nm fluorescence (AID 1098).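 Also: score merges spot fluorescence intensity with its signal-to-noise ratio.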 The following applies: small-molecule microarray binding, fluorescence 635 nm; higher = more signal.
A short description of test [2]: small-molecule microarray binders of probe aDKK1, primary screen, biochemical, biotinylated probe, 635/667 nm fluorescence (AID 1099).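 Also: score merges 667nm spot fluorescence with signal to noise across triplicate slides.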 The conditions noted are these: higher = more signal.
Test [3] is described as follows: small-molecule microarray binders of probe aCHRDL2, primary screen, biochemical, biotinylated probe, 635/667 nm fluorescence (AID 1100). The conditions noted are these: higher = more signal.
A short description of test [4]: splicing luciferase reporter signal modulators, primary screen, spliceosome inhibition project, cell-based, HEK293, splice +/- reporter (AID 1101).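 Also: HEK293 cells carrying a splicing-competent luciferase reporter gene; test concentration not given here.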 The following applies: luminescence, 24 h, higher = more signal, called active from +8 up or from −8 down. In general terms: Reporter assays use an easily measured gene product as a stand-in for the process of interest.
Test [5] deals with Fibroblast growth factor 10 (Homo sapiens) (UniProt O15520). The experiment in a line: FGF10 binders on small-molecule microarrays, primary screen, biochemical, small-molecule microarray, 635 nm fluorescence (AID 1102). The conditions noted are these: FGF10 binding, fluorescence 635 nm, higher = more signal.
Chain of Fibroblast growth factor 10 (Homo sapiens) (O15520 whole entry, looked up): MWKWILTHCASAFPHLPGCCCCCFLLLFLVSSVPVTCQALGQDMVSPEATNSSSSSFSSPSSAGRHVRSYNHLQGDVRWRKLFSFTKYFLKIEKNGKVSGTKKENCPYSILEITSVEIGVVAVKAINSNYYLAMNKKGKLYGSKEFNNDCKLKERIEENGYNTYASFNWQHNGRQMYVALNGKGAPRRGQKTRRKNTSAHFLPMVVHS
For test [6], the system named is glycogen synthase kinase-3 (GSK3A per assay name; protocol says GSK3B). Put plainly: GSK3 binders on small-molecule microarrays, primary screen, biochemical, small-molecule microarray, 635 nm fluorescence, GSK3A (AID 1103). Also: the record names both GSK3A and GSK3B. The following applies: small-molecule microarray binding, fluorescence 635 nm; higher = more signal.
For test [7], the target named is Epidermal growth factor receptor (Homo sapiens) (UniProt P00533). The experiment in a line: EGFR binders on small-molecule microarrays, primary screen, biochemical, small-molecule microarray, 635 nm fluorescence (AID 1104).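 Also: score merges 667 nm emission intensity with spot signal to noise over triplicate slides.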 The conditions noted are these: EGFR binding, higher = more signal.
Chain of Epidermal growth factor receptor (Homo sapiens) (P00533 whole entry, looked up): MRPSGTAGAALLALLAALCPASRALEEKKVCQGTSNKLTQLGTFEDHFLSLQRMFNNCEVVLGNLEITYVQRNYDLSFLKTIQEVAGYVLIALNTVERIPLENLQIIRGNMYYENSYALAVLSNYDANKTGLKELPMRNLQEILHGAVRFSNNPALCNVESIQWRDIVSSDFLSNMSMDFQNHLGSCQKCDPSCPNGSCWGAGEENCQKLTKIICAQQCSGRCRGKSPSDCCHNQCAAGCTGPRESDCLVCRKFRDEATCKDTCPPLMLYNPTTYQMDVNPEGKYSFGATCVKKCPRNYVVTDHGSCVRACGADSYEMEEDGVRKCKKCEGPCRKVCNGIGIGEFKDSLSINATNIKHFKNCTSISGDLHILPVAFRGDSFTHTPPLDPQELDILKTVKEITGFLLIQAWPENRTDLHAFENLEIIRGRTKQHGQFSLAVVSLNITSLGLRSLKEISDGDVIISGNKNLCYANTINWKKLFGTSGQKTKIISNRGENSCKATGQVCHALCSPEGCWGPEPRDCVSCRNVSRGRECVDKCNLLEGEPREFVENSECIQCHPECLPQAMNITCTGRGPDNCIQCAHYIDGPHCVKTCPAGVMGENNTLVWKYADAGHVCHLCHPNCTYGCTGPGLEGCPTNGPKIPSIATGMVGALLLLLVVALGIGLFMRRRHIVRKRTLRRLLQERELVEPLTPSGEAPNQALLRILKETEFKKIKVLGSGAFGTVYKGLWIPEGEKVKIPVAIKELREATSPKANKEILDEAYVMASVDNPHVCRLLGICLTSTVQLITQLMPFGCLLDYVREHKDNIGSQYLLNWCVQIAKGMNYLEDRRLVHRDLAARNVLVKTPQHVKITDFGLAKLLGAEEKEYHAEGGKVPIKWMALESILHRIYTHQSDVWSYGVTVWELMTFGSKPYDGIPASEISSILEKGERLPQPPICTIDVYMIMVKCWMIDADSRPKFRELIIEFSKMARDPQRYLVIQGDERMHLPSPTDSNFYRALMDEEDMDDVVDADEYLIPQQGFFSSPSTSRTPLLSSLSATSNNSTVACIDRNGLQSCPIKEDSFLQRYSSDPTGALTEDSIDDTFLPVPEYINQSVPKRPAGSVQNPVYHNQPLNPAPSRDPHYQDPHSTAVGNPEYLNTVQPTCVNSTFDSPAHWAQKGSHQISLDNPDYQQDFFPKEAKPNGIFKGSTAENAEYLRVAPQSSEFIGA
The target in test [8] is Follistatin-related protein 3 (Homo sapiens) (UniProt O95633). Put plainly: FSTL3 binders on small-molecule microarrays, primary screen, biochemical, small-molecule microarray, 635 nm fluorescence (AID 1105).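 Also: score merges emission near 667 nm and signal to noise per printed spot across three slides.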 The conditions noted are these: FSTL3 binding, higher = more signal.
Chain of Follistatin-related protein 3 (Homo sapiens) (O95633 whole entry, looked up): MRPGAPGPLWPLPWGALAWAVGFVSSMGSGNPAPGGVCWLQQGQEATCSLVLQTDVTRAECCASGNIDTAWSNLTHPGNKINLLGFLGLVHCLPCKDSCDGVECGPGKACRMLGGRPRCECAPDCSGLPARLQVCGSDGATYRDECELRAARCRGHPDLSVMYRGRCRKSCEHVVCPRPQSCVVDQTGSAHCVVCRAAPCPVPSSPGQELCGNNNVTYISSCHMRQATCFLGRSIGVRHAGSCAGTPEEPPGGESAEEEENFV
The target of test [9] is Dickkopf-related protein 1 (Homo sapiens) (UniProt O94907). The experiment in a line: DKK1 binders on small-molecule microarrays, primary screen, biochemical, small-molecule microarray, 635 nm fluorescence scan (AID 1106).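 Also: score merges emission near 667 nm with signal to noise over three replicate slides.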 The conditions noted are these: DKK1 binding, higher = more signal.
Chain of Dickkopf-related protein 1 (Homo sapiens) (O94907 whole entry, looked up): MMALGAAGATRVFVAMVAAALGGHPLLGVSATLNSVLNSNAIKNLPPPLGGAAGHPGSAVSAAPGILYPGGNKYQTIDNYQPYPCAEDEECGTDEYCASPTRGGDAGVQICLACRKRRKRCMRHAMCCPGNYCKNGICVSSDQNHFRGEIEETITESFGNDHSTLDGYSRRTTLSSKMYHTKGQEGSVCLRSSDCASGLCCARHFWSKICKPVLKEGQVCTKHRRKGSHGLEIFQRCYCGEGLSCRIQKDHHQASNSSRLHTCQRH
Test [10] concerns Inhibin beta A chain (activin A). Put plainly: INHBA (activin A) binders on microarrays, primary screen, biochemical, small-molecule microarray, 635 nm fluorescence scan (AID 1107).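 Also: mouse activin A protein probed at 4.33 µg/mL on printed slides; score merges bound-protein fluorescence near 667 nm with spot signal-to-noise.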 The following applies: small-molecule microarray binding, higher = more signal.
In test [11] the test system is Human papillomavirus type 1a protein E7 (residues 44-93). The experiment in a line: HPV1a E7 fragment binders on microarrays, primary screen, biochemical, small-molecule microarray, residues 44-93, 635 nm fluorescence (AID 1108).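 Also: E7 fragment applied at 1 µg/mL in TBST for 1 h at 4 C; score combines spot fluorescence with its signal to noise ratio.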 The following applies: small-molecule microarray binding, fluorescence 635 nm; higher = more signal.
Test [12] in a line: modulators of HCV replicon luciferase signal, primary screen, HCV replication inhibitor project, Huh7 cells, luciferase reporter (AID 1109).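 Also: huh7 hepatoma cells harbouring a luciferase neomycin HCV replicon reporter; luciferase luminescence as measure of HCV replicon replication; test concentration not given here.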 The following applies: 48 h, higher = more signal. Background: In antiviral work, replicon cells carry a viral genome segment that copies itself.
Test [13] has as its target Left-right determination factor 2 (Homo sapiens) (UniProt O00292). Put plainly: LEFTY2 binders on small-molecule microarrays, primary screen, biochemical, small-molecule microarray, 635 nm fluorescence scan (AID 1110). The conditions noted are these: LEFTY2 binding, higher = more signal.
Test [14] addresses Calmodulin-1 (Homo sapiens) (UniProt P0DP23). The experiment in a line: CALM1 binders on microarrays, EGTA buffer, profiling panel, biochemical, small-molecule microarray, Cy5-labelled CALM1 (AID 1111).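 Also: labelled calmodulin applied in Tris saline Tween buffer holding calcium plus EGTA and DTT.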 The conditions noted are these: Cy5-CALM1 binding fluorescence, higher = more signal.
The target is the same in test [15]. Put plainly: calcium-bound CALM1 binders on microarrays, profiling panel, artefact control for SMM control-protein annotation, biochemical, small-molecule microarray, Cy5-labelled CALM1, plus calcium (AID 1112).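 Also: score merges spot fluorescence with signal to noise from triplicate slides.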 The following applies: Cy5-CALM1 binding fluorescence, higher = more signal.
A short description of test [16]: small-molecule microarray binders of probe aWnt5a, primary screen, biochemical, biotinylated probe, 635/667 nm fluorescence (AID 1113).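 Also: score merges 667 nm fluorescence intensity with signal-to-noise per printed feature.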 The following applies: higher = more signal.
A short description of test [17]: small-molecule microarray binders of probe aShh, primary screen, biochemical, biotinylated probe, 635/667 nm fluorescence (AID 1114).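 Also: probe is biotin-labelled aShh protein from a stem cell growth factor screen; measures binding of labelled protein to compounds printed on the slide; score merges feature fluorescence at 667 nm with signal-to-noise.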 The conditions noted are these: higher = more signal.
A short description of test [18]: small-molecule microarray binders of probe aNog, primary screen, biochemical, biotinylated probe, 635/667 nm fluorescence (AID 1115).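 Also: probe is biotinylated aNog protein used at 0.15 µg/mL for 1 h at 4 C; z-score combines 667 nm fluorescence of each spot with its signal to noise.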 The conditions noted are these: higher = more signal.
Test [19] addresses Torsin-1A-interacting protein 1 (Homo sapiens) (UniProt Q5JTV8). Put plainly: LAP1 binders from COS7 cell lysate, primary screen, small-molecule microarray, 635/667 nm fluorescence (AID 1116). The conditions noted are these: COS7-hLAP1 lysate binding, 635 nm fluorescence, higher = more signal.
Test [20] addresses Alpha-bungarotoxin (Bungarus multicinctus) (UniProt P60615). Put plainly: alpha-bungarotoxin binders on microarray, profiling panel, artefact control for SMM control protein annotation, biochemical, small-molecule microarray, Alexa647 label, 635/667 nm fluorescence (AID 1117). The following applies: alpha-BTX-A647 binding fluorescence, higher = more signal.

Each structure is given as a SMILES string. Activity calls are given as the source filed them.

Chain of Torsin-1A-interacting protein 1 (Homo sapiens) (Q5JTV8 whole entry, looked up): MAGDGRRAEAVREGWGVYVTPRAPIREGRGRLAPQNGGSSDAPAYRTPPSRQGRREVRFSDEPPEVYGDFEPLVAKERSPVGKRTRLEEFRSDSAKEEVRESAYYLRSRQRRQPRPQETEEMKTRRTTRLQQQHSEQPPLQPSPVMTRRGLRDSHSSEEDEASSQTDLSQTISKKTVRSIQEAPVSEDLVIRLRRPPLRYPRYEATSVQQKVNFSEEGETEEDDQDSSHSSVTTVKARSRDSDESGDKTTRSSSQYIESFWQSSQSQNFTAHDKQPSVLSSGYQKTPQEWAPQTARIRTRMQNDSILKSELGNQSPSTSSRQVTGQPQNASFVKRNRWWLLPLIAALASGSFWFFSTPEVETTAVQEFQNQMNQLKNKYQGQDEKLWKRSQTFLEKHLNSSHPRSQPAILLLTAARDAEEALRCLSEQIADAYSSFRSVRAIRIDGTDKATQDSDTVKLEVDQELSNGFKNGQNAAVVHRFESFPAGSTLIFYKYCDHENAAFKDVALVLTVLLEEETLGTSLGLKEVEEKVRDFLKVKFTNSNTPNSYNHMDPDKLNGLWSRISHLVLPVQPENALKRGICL
Chain of Left-right determination factor 2 (Homo sapiens) (O00292 whole entry, looked up): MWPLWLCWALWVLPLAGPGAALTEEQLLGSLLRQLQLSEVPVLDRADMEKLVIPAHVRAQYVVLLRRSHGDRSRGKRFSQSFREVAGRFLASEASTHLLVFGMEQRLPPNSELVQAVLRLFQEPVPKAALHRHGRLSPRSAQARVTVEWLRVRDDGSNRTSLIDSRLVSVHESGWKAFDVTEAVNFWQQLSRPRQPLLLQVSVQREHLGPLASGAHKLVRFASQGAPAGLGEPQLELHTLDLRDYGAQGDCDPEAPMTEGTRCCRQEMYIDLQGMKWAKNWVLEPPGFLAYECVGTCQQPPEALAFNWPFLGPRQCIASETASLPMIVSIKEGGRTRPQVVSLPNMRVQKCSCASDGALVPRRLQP
Chain of Alpha-bungarotoxin (Bungarus multicinctus) (P60615 whole entry, looked up): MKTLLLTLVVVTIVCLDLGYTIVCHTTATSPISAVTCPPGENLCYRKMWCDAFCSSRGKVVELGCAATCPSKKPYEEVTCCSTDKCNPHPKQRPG

Take `COc1ccc(NN2C(C(O)c3ccccc3)C=CC3C(=O)N(C4CCCCC4)C(=O)C32)cc1` (stereo not given): the composite z-score is 1.25 in [1]; 0.535 in [2]; 0.291 in test [3]; 1.24 in test [5]; 1.28 in test [6]; 0.122 in [7]. In addition, the composite z-score in test [8] was 1.21; in [9], 0.453; in test [10], 0.786; in test [11], 1.45; in test [13], 0.395; in [14], 1.38. For the same molecule, the composite z-score in test [15] was -0.15; in test [16], 0.0974; in test [17], 0.13; in test [18] it was 0.908; in test [19] it was 0.644; in test [20], 1.13. The z-score in test [4] was -1.18 (inactive); in test [12] it was -0.888.

Regarding `O=C(NC1CC1)[C@@H]1c2ccccc2C(=O)N(C2CCCCC2)[C@H]1c1ccc(CO)cc1`, the composite z-score is 0.891 in [1]; 1.84 in test [2]; 0.989 in test [3]; 0.055 in test [5]; 0.286 in test [6]; 0.0989 in test [7]. The composite z-score is 0.208 in test [8]; 0.139 in [9]; -0.24 in test [10]; 0.178 in test [11]; 0.0863 in test [13]; 0.576 in [14]. The composite z-score in test [15] is 0.109; in test [16], -0.176; in test [17], -0.321; in test [18], -0.16; in test [19] it was 0.482; in test [20], 1.5. Also, the values for the z-score in test [4] and in [12] were -0.496 (inactive) and -2.14, respectively.

Consider `COCCOC(=O)N1C(=O)[C@@]2(c3cc(C#CCNC(N)=O)ccc31)[C@H](c1ccc(O)cc1)N1[C@H](c3ccccc3)[C@H](c3ccccc3)OC(=O)[C@H]1[C@@H]2C(=O)N1CCc2cc(OC)c(OC)cc2C1`, for which the composite z-score in test [1] was 0.391; in [2], 0.206; in [3], 0.493; in [5] it was 1.19; in [6], -0.447; in test [7], 0.292. The composite z-score in test [8] was 1.2; in test [9], 0.372; in test [10] it was 0.899; in [11], 1.31; in [13], 0.266; in test [14], 0.111. The composite z-score is 0.118 in [15]; 0.586 in test [16]; -0.167 in test [17]; -0.25 in [18]; 0.712 in test [19]; 0.857 in test [20]. Further, the z-score in test [4] was -1.41 (inactive); in test [12], -0.281.

Consider `CC[C@@H](O[Si](C#C[Si](C(C)C)(C(C)C)C(C)C)(C(C)C)C(C)C)c1cn([C@H](C)c2ccccc2)nn1`, for which the composite z-score is 0.43 in [1]; 0.0317 in [2]; -0.328 in [3]; 0.403 in test [5]; 0.136 in test [6]; 0.533 in [7]. Besides, the composite z-score was 0.658 in [8]; 0.432 in test [9]; -0.142 in [10]; 0.818 in test [11]; 0.435 in test [13]; -0.273 in test [14]. In addition, the composite z-score in test [15] is -0.0786; in test [16], -0.0758; in test [17] it was 0.0637; in [18], -0.28; in [19], 0.651; in test [20], 0.188. The values for the z-score in test [4] and in [12] were 0.242 (inactive) and -0.772, respectively.

Turning to `C=C[C@H](OC)[C@@H](O)c1ccc(OC)c(O)c1`, the composite z-score is 0.352 in test [1]; -0.464 in test [2]; 0.37 in [3]; -0.928 in test [5]; -1.3 in test [6]; -1.14 in test [7]. The composite z-score in test [8] was -1.91; in test [9], -1.29; in test [10], -1.28; in test [11], -1.25; in test [13], -1.77; in [14], -1.06. In addition, the composite z-score in test [15] was -0.597; in [16] it was -0.0981; in test [17] it was -0.0035; in test [18] it was -0.326; in test [19], -0.435; in test [20], -0.646. Further, the z-score is 0.772 (inactive) in [4] and 0.622 in test [12].

On to `COCCCNC(=O)[C@@]1(Cc2ccccc2I)c2ccccc2C(=O)N(Cc2ccccc2C(F)(F)F)[C@H]1c1ccc(CO)cc1`, for which the composite z-score in [1] is 0.228; in [2] it was 0.201; in test [3], 0.883; in test [5] it was 0.0125; in [6], -0.559; in [7], -1.71. Further, the composite z-score in test [8] was -0.961; in test [9] it was -1.68; in [10] it was -0.601; in test [11], 1.1; in test [13] it was -2.26; in test [14], -0.285. The composite z-score in test [15] was -0.664; in test [16], -0.136; in [17] it was -0.0848; in test [18] it was 0.2; in test [19], -0.0065; in test [20] it was -0.458. For the same molecule, the z-score in test [4] was 0.544 (inactive); in test [12], -0.594.

The values above are taken from PubChem BioAssay.
